PubChem BioAssay (NCATS)
Records with an inconclusive call do not appear. Activity calls are given as the source filed them. Calls follow the shape of the dose curve; as a rule, active = well fitted inhibition curve with a large enough effect; inconclusive = small, poorly fitted or top-dose-only effect; inactive = flat fitted curve, though single readings scatter.

What was measured:
Experiment in all cases: qHTS profiling for inhibitors of Plasmodium falciparum proliferation (AID 504749); also: nearly all actives have a fitted effect of over 60% in size
[1] = system: 3D7; details: P. falciparum in erythrocytes, SYBR Green DNA, 72 h; series mostly up to 28.7 µM
Outline: (§1)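 SYBR Green fluorescence (ex 485 nm, em 535 nm) reports parasite DNA after 72 h compound exposure of infected red cells at 0.3% parasitemia, 2.5% hematocrit; signal normalized to 0.29 uM artemisinin and vehicle wells.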

[2] = system: ATS95; details: P. falciparum in erythrocytes, SYBR Green DNA, 72 h; series mostly up to 28.7 µM
Outline: as §1

[3] = system: C2A; details: P. falciparum in erythrocytes, SYBR Green DNA, 72 h; series mostly up to 28.7 µM
Outline: as §1

[4] = system: CP237; details: P. falciparum in erythrocytes, SYBR Green DNA, 72 h; series mostly up to 28.7 µM
Outline: as §1

[5] = system: CP238; details: P. falciparum in erythrocytes, SYBR Green DNA, 72 h; series mostly up to 28.7 µM
Outline: as §1

[6] = system: CP262; details: P. falciparum in erythrocytes, SYBR Green DNA, 72 h; series mostly up to 28.7 µM
Outline: as §1

[7] = system: CP265; details: P. falciparum in erythrocytes, SYBR Green DNA, 72 h; series mostly up to 12.8 µM
Outline: as §1

[8] = system: CP266; details: P. falciparum in erythrocytes, SYBR Green DNA, 72 h; series mostly up to 12.8 µM
Outline: as §1

[9] = system: CP268; details: P. falciparum in erythrocytes, SYBR Green DNA, 72 h; series mostly up to 28.7 µM
Outline: as §1

[10] = system: CP269; details: P. falciparum in erythrocytes, SYBR Green DNA, 72 h; series mostly up to 28.7 µM
Outline: as §1

[11] = system: CP286; details: P. falciparum in erythrocytes, SYBR Green DNA, 72 h; series mostly up to 28.7 µM
Outline: as §1

[12] = system: CP305; details: P. falciparum in erythrocytes, SYBR Green DNA, 72 h; series mostly up to 28.7 µM
Outline: as §1

[13] = system: CP325; details: P. falciparum in erythrocytes, SYBR Green DNA, 72 h; series mostly up to 28.7 µM
Outline: as §1

[14] = system: DIV30; details: P. falciparum in erythrocytes, SYBR Green DNA, 72 h; series mostly up to 28.7 µM
Outline: as §1

[15] = system: ECU; details: P. falciparum in erythrocytes, SYBR Green DNA, 72 h; series mostly up to 28.7 µM
Outline: as §1

[16] = system: GB4; details: P. falciparum in erythrocytes, SYBR Green DNA, 72 h; series mostly up to 28.7 µM
Outline: as §1

[17] = system: HB3; details: P. falciparum in erythrocytes, SYBR Green DNA, 72 h; series mostly up to 28.7 µM
Outline: as §1

[18] = system: P93_24; details: P. falciparum in erythrocytes, SYBR Green DNA, 72 h; series mostly up to 28.7 µM
Outline: as §1

[19] = system: PAD; details: P. falciparum in erythrocytes, SYBR Green DNA, 72 h; series mostly up to 28.7 µM
Outline: as §1

[20] = system: PC26; details: P. falciparum in erythrocytes, SYBR Green DNA, 72 h; series mostly up to 28.7 µM
Outline: as §1

Measured: Potency

C#CCN(C)[C@@H](C)Cc1ccccc1
inactive: all assays above

C[C@@]12CC[C@H]3[C@@H](CC[C@@H]4C[C@H]5S[C@H]5C[C@]43C)[C@H]1CC[C@H]2O
inactive: all assays above
